Results from paper PMC4336329 (PLoS ONE, 2015).
The whole screen tested about 310,000 compounds, of which about 14,000 (4.5%) showed an effect of 50% or more. The effect is printed as a negative number. The sample holds strong results, similar compounds and a random draw of the others, so the mix is not that of the screen.

Target: human ether-à-go-go-related gene (hERG) potassium channel (human, UniProt Q12809)
Assay: primary screen, population patch clamp on CHO cells stably expressing hERG; higher = less effect of the substance
Protocol: Briefly, Chinese hamster ovary (CHO) cells stably expressing the hERG channel were dislodged from tissue culture flasks and dispensed into PPC plates. […] During the recording, background leak currents were estimated by a 100 ms step to -80 mV from an initial holding potential of -70 mV and subtracted from the subsequent current measurement. The campaign was conducted in two phases using slight differences in recording protocol. In the first phase, the initial voltage pulse used a 100 ms step to -30 mV from a holding potential of -70 mV, a 2 s conditioning step to +25 mV, and a 2 s test step to -30 mV. During the second phase of the screen, the potential during the conditioning step was raised to +45 mV. In both phases of the campaign, a secondary voltage pulse was applied using the same parameters as the second phase initial pulse. The initial and secondary pulses were applied in the absence of compound, and upon application of 1 μM and 10 μM test concentrations. […]
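Note: peak tail current of the secondary pulse compared with the same well before compound.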

human ether-à-go-go-related gene (hERG) potassium channel, sequence (Q12809 whole entry, looked up): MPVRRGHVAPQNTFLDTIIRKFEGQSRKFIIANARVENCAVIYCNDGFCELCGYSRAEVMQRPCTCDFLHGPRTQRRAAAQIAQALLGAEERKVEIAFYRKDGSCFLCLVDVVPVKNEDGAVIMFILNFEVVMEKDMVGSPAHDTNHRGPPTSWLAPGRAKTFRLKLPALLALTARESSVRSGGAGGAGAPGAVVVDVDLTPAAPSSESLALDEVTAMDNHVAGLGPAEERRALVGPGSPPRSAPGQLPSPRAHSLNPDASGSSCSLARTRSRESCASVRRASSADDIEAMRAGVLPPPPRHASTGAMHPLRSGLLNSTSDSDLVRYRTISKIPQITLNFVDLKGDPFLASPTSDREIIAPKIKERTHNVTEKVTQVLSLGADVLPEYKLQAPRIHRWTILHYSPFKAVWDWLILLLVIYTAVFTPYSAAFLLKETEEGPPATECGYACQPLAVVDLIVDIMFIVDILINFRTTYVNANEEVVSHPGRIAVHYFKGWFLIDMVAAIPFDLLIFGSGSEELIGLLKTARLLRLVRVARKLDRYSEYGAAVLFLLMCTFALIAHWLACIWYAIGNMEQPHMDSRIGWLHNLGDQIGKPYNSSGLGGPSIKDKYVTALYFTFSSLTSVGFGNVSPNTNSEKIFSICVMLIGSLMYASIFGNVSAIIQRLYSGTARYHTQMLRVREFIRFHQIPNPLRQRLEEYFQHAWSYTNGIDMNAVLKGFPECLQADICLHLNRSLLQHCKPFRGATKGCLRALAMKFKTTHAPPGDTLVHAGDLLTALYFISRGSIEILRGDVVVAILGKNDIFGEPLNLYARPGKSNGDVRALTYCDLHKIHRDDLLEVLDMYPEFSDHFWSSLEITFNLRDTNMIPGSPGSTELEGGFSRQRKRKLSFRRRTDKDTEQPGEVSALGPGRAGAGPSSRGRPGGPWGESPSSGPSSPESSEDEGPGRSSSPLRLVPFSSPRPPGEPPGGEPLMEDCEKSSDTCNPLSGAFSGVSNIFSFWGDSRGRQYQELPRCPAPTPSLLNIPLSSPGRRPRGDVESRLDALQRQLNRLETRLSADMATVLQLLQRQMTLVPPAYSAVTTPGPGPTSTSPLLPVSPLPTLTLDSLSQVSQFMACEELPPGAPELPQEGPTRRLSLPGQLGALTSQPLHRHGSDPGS

SMILES	hERG current change (%, negative = inhibition) at 10uM
CCC(C)NCCCCOc1ccc(Cl)cc1C.O=C(O)C(=O)O (stereo not shown)	-58.6%
CC(C)(C)c1ccccc1NC(=O)c1ccc2c(c1)SC1=NS(=O)(=O)CCN12	6.51%
COc1ccc(CCNC(=O)C(=O)NCC2OCCN2S(=O)(=O)c2ccc(Br)cc2)cc1 (stereo not shown)	-7.02%
O=C(Nc1cccnc1Cl)c1cc(-c2ccccc2O)on1	-5.16%
COc1ccc(OC)c(CN2CCN(CC(=O)Nc3ccccc3C(=O)NC3CC3)CC2)c1	-82.5%
O=C(c1ccccc1)N(Cc1cccc(Br)c1)C1CCS(=O)(=O)C1 (stereo not shown)	-7.59%
Cc1ccc2c(c1)C(c1ccccc1)N(C(=O)c1ccccc1)CC(=O)N2 (stereo not shown)	-7.17%
O=c1c2ccccc2oc2ccc(NCCCn3ccnc3)cc12	9.83%
CC1NC(=O)N(C)[C@@H]2NC(=O)N(C)C(c3ccc([N+](=O)[O-])cc3)[C@@H]12 (stereo partly shown)	7.29%
CCn1c(SCC(=O)N/N=C/C=C\c2ccccc2[N+](=O)[O-])nc2ccccc21	-63.8%
O=C(COC(=O)CNC(=O)c1ccccc1F)NC12CC3CC(CC(C3)C1)C2	0.652%
O=C(COc1ccc([N+](=O)[O-])cc1)Nc1ccc(S(=O)(=O)N2CCOCC2)cc1	-53.8%
COc1cccc(N=Nc2c(C)[nH]n(-c3ccccc3)c2=O)c1	10.1%
CCc1cc2c(s1)N(CC(=O)OC)C(=O)CN=C2c1ccccc1OC	10.7%
Cc1ccccc1NC(=O)Nc1nc2ccc(S(C)(=O)=O)cc2s1	-2.53%
CC(=O)c1ccc(NC(=O)C2CCCC2)cc1	10.7%
Cn1c(SCC(=O)Nc2nccs2)nnc1C12CC3CC(CC(C3)C1)C2	-6.22%
Cc1noc(C)c1COc1cccc(C(=O)OC(C)C(=O)Nc2ccc3c(c2)OCO3)c1 (stereo not shown)	-61.2%
COc1cccc(C2CC(c3cccc(NS(C)(=O)=O)c3)=NN2C(=O)c2ccccc2)c1OC (stereo not shown)	-40.5%
Cc1ccc2nc(-c3cccc(NC(=O)c4ccco4)c3)[nH]c2c1	-30.7%
COc1ccc(Cl)cc1NC(=O)C1CC(=O)N(c2ccc(F)cc2)C1 (stereo not shown)	4.41%
CCCOc1ccc(/C=N/Nc2cc(N3CCOCC3)ncn2)c(O)c1	13.4%
O=C(COc1ccccc1)Nc1ccc(Cl)cc1C(=O)c1ccccc1	6.83%
Cc1nc(C(=O)O)nn1-c1ccc([N+](=O)[O-])cc1	2.84%
CCOC(=O)CCC(=O)N1CCOCCOCCN(C(=O)CCC(=O)OCC)CCOCC1	-7.63%

SMILES	hERG current change (%, negative = inhibition) at 10uM
CCN1CCN(C(=O)c2cc(-c3cccnc3)nc3ccc(Br)cc23)CC1	-28.5%
CCCCNC(=O)CN1C(=O)COc2ccc(S(=O)(=O)N3CCCCCC3)cc21	-1.25%
COc1ccccc1/C=C/CN1CCN(c2ccccc2)CC1	-15.6%
COc1ccc(CNC(=O)C2(CC3CC(c4ccccc4)=NO3)CCN(C(=O)c3cccc(O)c3)CC2)cc1 (stereo not shown)	-68.2%
CC(=O)c1ccc(N2CCN(C(=O)Nc3ccc(F)cc3)CC2)cc1	-24.5%
COc1cc2c(-c3ccc(O)cc3)nc3c(c(C)nn3-c3ccccc3)c2cc1OC	11.5%
CCN(c1ccc(OC)cc1)S(=O)(=O)c1csc(C(N)=O)c1	6.68%
COc1ccc(C2c3[nH]c4ccccc4c3CCN2Cc2ccoc2)c(F)c1 (stereo not shown)	-36.9%
COc1ccc(Nc2nnc(SCc3cn4c(C)cccc4n3)s2)cc1	-52.2%
COc1ccc(OC)c(NC(=O)Nc2nnc(N3CCC(C)CC3)s2)c1	5.07%
COc1cccc(C2c3[nH]c4ccccc4c3CCN2Cc2cnc(C)s2)c1OC (stereo not shown)	2.51%
COc1ccc(C(=O)NCC(=O)OCC(=O)Nc2cc([N+](=O)[O-])ccc2F)cc1	-23.4%
COC(=O)c1ccc(NC(=O)CCN2CCN(Cc3ccccc3)CC2)cc1	-58.6%
O=C(NC1CCCCC1)c1ccc(-c2cccc([N+](=O)[O-])c2)o1	12.4%
COc1ccc(N2CCN(C(=O)C3CCCN(c4ncnc5c4nc4n5CCCCC4)C3)CC2)cc1 (stereo not shown)	-68.7%
CC(=O)c1ccc(NC(=O)CCCC(=O)c2ccccc2)cc1	12.6%
O=C(c1ccccc1F)N(Cc1cccs1)C1CCS(=O)(=O)C1 (stereo not shown)	21.9%
CCNC(=O)/C(=C/c1cccc([N+](=O)[O-])c1)NC(=O)c1ccc(C)cc1	-58.1%
CCOC(=O)C/C(C)=N\Nc1ccc([N+](=O)[O-])cc1[N+](=O)[O-]	-40.2%
Nc1ccccc1SCC(=O)Nc1ccc2c(c1)OCCO2	3.12%
CN1CCN(C(=O)C2CCC(=O)N(CCc3cccc(F)c3)C2)CC1 (stereo not shown)	12.3%
O=C(CCCN1C(=O)c2ccccc2C1=O)NCC1CCCO1 (stereo not shown)	12.2%
COCCN(CC(=O)Nc1cccc(C)c1C)C(=O)c1cc2ccccc2cc1OC	-26.7%
CC12CCC(C(=O)n3c1nc1ccccc13)C2(C)C (stereo not shown)	-3.14%
